# VP16 counter = VP16 counterscreen qHTS for inhibitors of ROR gamma transcriptional activity; Drosophila S2 Gal4-VP16 UAS-luciferase, luminescence, 20 h; Potency, µM (highest dose often 53.6 µM), actives largely listed as inhibitors; 310,000 tested, 3.5% active;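 note: Gal4-VP16 expression switched on by copper sulfate through the metallothionein promoter; nearly all actives have a fitted effect of over 50% in size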
# TDP1 inh = qHTS Assay for Inhibitors of Tyrosyl-DNA Phosphodiesterase (TDP1); Tyrosyl-DNA phosphodiesterase 1 (Homo sapiens), Q9NUW8; recombinant TDP1, AlphaScreen DNA substrate cleavage; Potency, µM (top dose mostly 130 µM), most hits filed as inhibitors; 350,000 tested, 0.28% active; note: nearly all actives have a fitted effect of over 40% in size
#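 E. coli-derived human Tdp1, 1 nM final. Cpd preinc 15 min RT; substrate 15 nM final, 5 min RT; AS bead mix 10 ug/ml final, 10 min RT. Signal loss = tyrosine-FITC cleavage. No-enzyme wells = max signal.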
# TDP1 cell noCPT = qHTS for Inhibitors of human tyrosyl-DNA phosphodiesterase 1 (TDP1): qHTS in cells in absence of CPT; DT40 Tdp1-/- hTDP1 cells, no CPT, ATP luminescence, 48 h; Potency, µM (series often up to 46.2 µM), hits mostly inhibitors; 420,000 tested, 15% active; AID 686978, 2013; note: nearly all actives have a fitted effect of over 55% in size
#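 Compound effects on proliferation are scored in DT40 Tdp1-/-;hTDP1 cells in the absence of CPT. ATP levels (CellTiter-Glo luminescence) are recorded after a ≥48 hr, 37 °C incubation.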
# RORgamma inh = qHTS for inhibitors of ROR gamma transcriptional activity; AID 2551, 2010; Drosophila S2 Gal4-RORgamma UAS-luciferase reporter, 20 h; Potency, µM (series often up to 53.6 µM), hits mostly inhibitors; 310,000 tested, 5.4% active; note: nearly all actives have a fitted effect of over 60% in size
# Target sequence (P51450 whole entry, looked up, the tested form may be a part): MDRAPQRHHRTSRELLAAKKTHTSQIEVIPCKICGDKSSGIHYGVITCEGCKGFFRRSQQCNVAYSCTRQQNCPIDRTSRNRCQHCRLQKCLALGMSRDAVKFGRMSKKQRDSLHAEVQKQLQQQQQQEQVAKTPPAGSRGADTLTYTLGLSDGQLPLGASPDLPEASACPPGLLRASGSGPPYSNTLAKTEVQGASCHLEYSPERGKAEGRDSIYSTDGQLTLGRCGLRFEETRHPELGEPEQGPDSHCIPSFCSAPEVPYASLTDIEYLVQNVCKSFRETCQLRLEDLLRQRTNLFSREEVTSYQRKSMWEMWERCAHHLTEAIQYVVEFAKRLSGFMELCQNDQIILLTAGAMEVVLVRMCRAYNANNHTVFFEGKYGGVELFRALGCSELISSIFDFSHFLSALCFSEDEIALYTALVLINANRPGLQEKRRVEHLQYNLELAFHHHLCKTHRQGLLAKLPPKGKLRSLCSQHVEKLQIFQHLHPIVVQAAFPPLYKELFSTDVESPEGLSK
#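 Luminescence from a UAS-regulated Photinus luciferase reporter in stably transfected Drosophila Schneider cells is measured; decreased signal marks ROR gamma inhibition. Fusion expression is induced by 700 uM copper sulfate for 20 hr.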
# TDP1 cell CPT = qHTS for Inhibitors of human tyrosyl-DNA phosphodiesterase 1 (TDP1): qHTS in cells in presence of CPT; chicken DT40 Tdp1-/-;hTDP1 cells + 20 nM CPT, ATP luminescence, 48 h; Potency, µM (series often up to 46.2 µM), hits mostly inhibitors; 420,000 tested, 12% active; note: nearly all actives have a fitted effect of over 55% in size
#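 Chicken DT40 Tdp1-/- cells stably complemented with human TDP1 were seeded at 400 cells/well in medium containing 20 nM camptothecin, exposed to pin-transferred compounds, and grown at 37 °C for at least 48 hr. Viability was read as ATP luminescence.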
# Hits are given with their value; 0 = inactive; ? = inconclusive; - = no result given; [ ] = remark or other dose. This is a sample that favours compounds with a hit; in the whole collection about 19% have one here. Calls come from the whole dose curve; as a rule, active = well fitted curve in the direction sought with a large enough effect; inconclusive = small, poorly fitted or top-dose-only effect, or another doubt; inactive = no such curve, though single readings can be large; an effect the other way counts as inactive or inconclusive.
SMILES,VP16 counter,TDP1 inh,TDP1 cell noCPT,RORgamma inh,TDP1 cell CPT
COc1ccc(NC(=O)c2cc3ccccc3[nH]2)cc1,0,0,?,0,0
COc1ccc(CNC(=O)C2CCC(CNS(=O)(=O)c3cccc4nsnc34)CC2)cc1 (stereo not drawn),0,0,0,0,0
Cc1cc(C)nc(NC(N)=NCCc2ccccc2)n1,-,-,2.9µM,-,2.6µM
NC(CCc1ccccc1)c1csc(Nc2ccc(C(=O)NCCO)cc2)n1 (stereo not drawn),-,-,23µM,-,?
Cc1ccc(C)c(N2CCN(CCCNC(=O)c3ccc4nc(C(C)C)oc4c3)CC2)c1,-,0,3.7µM,-,7.3µM
CNC(=O)COc1ccccc1C(=O)Nc1ccc2c(c1)oc1ccccc12,0,0,?,0,0
CN(C(=O)c1cc2n(n1)C(C(F)(F)F)CC(c1ccco1)N2)c1ccc(OC(F)(F)F)cc1 (stereo not drawn),18µM,0,0,?,?
CCOC(=O)[C@@H]1[C@H]2COc3cc(OC)ccc3[C@H]2N2C(=O)N(c3ccc(OC)cc3)C(=O)[C@]12C,-,0,?,-,?
Cc1cc(NC(=O)CN2C(=O)c3cccnc3Sc3ccccc32)ccc1Br,-,0,23µM,-,?
O=C(Nc1ccc(F)cc1)c1ccc2nsnc2c1,0,0,0,0,0
COc1cc(-c2nnc3n2N=C(c2ccccc2)CS3)cc(OC)c1OC,0,0,1.5µM,0,1.5µM
CCOc1ccc([C@@H]2CC=C(C(=O)O)[C@H](c3ccc(F)cc3)N2S(=O)(=O)c2ccc(C)cc2)cc1,-,0,0,-,0
Cc1csc2nc(SCC(=O)Nc3ccccc3F)[nH]c(=O)c12,0,0,0,0,0
O=C(NC(=S)Nc1ccccc1Br)C1CCCC1,7.1µM,0,?,3.2µM,0
CCC(c1nnnn1-c1ccc2c(c1)OCCO2)N1CCN(c2ccc(F)cc2)CC1 (stereo not drawn),-,-,16µM,-,15µM
CCCC(=O)NC(Nc1cccc(C(F)(F)F)c1)C(Cl)(Cl)Cl (stereo not drawn),0,0,21µM,0,?
COc1ccc2c(c1)c(=O)oc1cc3oc(C)c(C)c3cc12,0,-,-,0,-
COc1nc(-c2cccs2)cc(-c2ccc(C)cc2)c1C#N,0,-,13µM,?,10µM
COc1ccc2nc(C)cc(N3CCC(C(N)=O)CC3)c2c1,0[10 µM],0,0,0,0
Cc1nn(C)c(C)c1CNC(=O)c1nn2c(c1Cl)NC(c1cccs1)CC2C(F)(F)F (stereo not drawn),?,0,9.2µM,?,16.4µM
CC(=O)N(c1ccccc1C)C1CCCC1,0,0,?,0,0
COc1ccc(-c2cn3c(n2)sc2cc(C(=O)Nc4ccc(C)cc4C)ccc23)cc1,-,0,?,-,0
COc1ccc(-c2nnc(SCc3cc(=O)c4cc(C)cc(C)c4[nH]3)n2C)cc1,-,0,18.4µM,-,23.1µM
COc1ccc(-c2cn3cccnc3n2)cc1NC(=O)Nc1ccc(Cl)cc1,-,0,16.4µM,-,?
CC(=O)N1CCc2cc(Br)cc(S(=O)(=O)N3CCCCCC3)c21,0,0,0,0,0
SMILES,VP16 counter,TDP1 inh,TDP1 cell noCPT,RORgamma inh,TDP1 cell CPT
CCOC(=O)c1cc(-c2ccccc2)n(CCC(=O)O)c1C,0,0,0,0,0
Cn1c(Cc2ccccc2)nnc1SCCC(=O)Nc1ccccc1,0,0,0,0,0
Cc1cc2ccccc2n2c(SCC(=O)N3CCc4ccccc4C3)nnc12,18µM,0,?,?,?
Cc1ccc(-n2cc(C(=O)c3cc(Cl)ccc3O)cc(C#N)c2=O)cc1,?,0,23µM,?,21µM
CC(C)c1ccc(S(=O)(=O)/N=C2/C=C(Sc3ncn[nH]3)C(=O)c3ccccc32)cc1,0,0,3.3µM,?,2.6µM
COc1cccc(C(NC(C)=O)c2ccc3cccnc3c2O)c1 (stereo not drawn),5µM,-,0.92µM,2.8µM,0.73µM
C#CCOc1ccc(Br)cc1C(c1c(C)[nH][nH]c1=O)c1c(C)[nH][nH]c1=O,0,0,0,0,0
Cc1ccc(C(=O)NCC(=O)N2CCC3(CC2)NCCc2[nH]cnc23)cc1C,0,0,0,0,0
Cc1ccc(C(=O)NCC(=O)NCC(=O)OCC(=O)c2ccc([N+](=O)[O-])cc2)cc1,0,0,23µM,0,23µM
CCc1nc2ccc(C(=O)N3CCN(C(=O)c4ccco4)CC3)cn2c1N(C)Cc1nccs1,-,-,0,-,0
CC(C)c1ccc(/C=N\NC(=O)c2ccc(Cn3cccn3)o2)cc1,?,0,?,0,0
COc1ccc(/C=C2\SC(=O)NC2=S)cc1OC,?,0,?,?,10.3µM
Cc1nc(-c2cccnc2)sc1C(=O)Nc1ccc(C(F)(F)F)cc1,0,0,?,0,?
Cn1c(N)c(C(=O)COC(=O)/C=C/c2cccc(Br)c2)c(=O)n(C)c1=O,-,0,?,-,0
Cc1ccc(-c2nnc(Nc3ccccc3)c3ccccc23)cc1S(=O)(=O)NCC1CCCO1 (stereo not drawn),?,0,16µM,0,26µM
O=C1CSC2(C(=O)N(Cc3ccccc3F)c3ccccc32)N1c1ccc(F)cc1 (stereo not drawn),-,0,-,-,-
CN(Cc1nc(-c2ccc(Cl)cc2)no1)C(=O)c1ccco1,0,-,?,0,0
Cc1cccc(N2C(=O)CSC23C(=O)N(CC(=O)NCc2ccccc2Cl)c2ccccc23)c1 (stereo not drawn),-,0,21µM,-,?
O=[N+]([O-])c1ccc(NN=CC2CCCCCC2)c([N+](=O)[O-])c1,-,-,13µM,-,15µM
COc1ccc(CNC(=O)c2ccc3c(c2)N(Cc2ccccc2)C(=O)c2ccccc2S3(=O)=O)cc1,-,0,0,-,?
CCNC(=S)N1CCC(c2nc3ccccc3s2)CC1,0,0,?,0,0
CCOC(=O)c1c(NC(=O)C(=O)N/N=C/c2ccccc2OC)sc2c1CCCCC2,0,0,0,0,?
COc1ccc(NC2CCCN(C(=O)C3(C)CCCCC3)C2)cc1 (stereo not drawn),0,0,0,0,?
COCC(C)n1c(C)cc(C(=O)COC(=O)CCc2nc3ccccc3c(=O)[nH]2)c1C (stereo not drawn),0,0,0,0,0
COc1ccc(NC(=O)Nc2cc(C)ccc2F)cc1,0,0,0,0,0
CN1CCN(c2ccc(NC(=O)c3ccc(Cl)cc3Cl)cc2)CC1,0,-,0,?,0
CCOC(=O)CSc1nc(-c2ccncc2)ccc1C#N,0,0,?,0,0
COc1ccc2cc(CN(Cc3ccco3)C(c3nnnn3C3CCCCC3)C(C)C)c(=O)[nH]c2c1 (stereo not drawn),0,0,?,0,23µM
O=C(CSc1nnc(-c2ccco2)o1)c1ccc([N+](=O)[O-])cc1,0.89µM,0,0,0.79µM,0

# Screening data from PubChem.
